Assay outcomes as filed in PubChem.
ALR H2O2 inh: inhibitors of human sulfhydryl oxidase ALR | purified ALR, DTT oxidation, H2O2 HRP-luminol luminescence | inhibition, % (no concentration beside the values) | 3.8% of 290,000 active | AID 485317;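 active = mean replicate inhibition above about 79%, with every replicate also reaching it, limit read from the data; inconclusive = only one of the two criteria met; inactive = mean below limit and not every replicate reaching it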
Target sequence (P55789 whole entry, looked up): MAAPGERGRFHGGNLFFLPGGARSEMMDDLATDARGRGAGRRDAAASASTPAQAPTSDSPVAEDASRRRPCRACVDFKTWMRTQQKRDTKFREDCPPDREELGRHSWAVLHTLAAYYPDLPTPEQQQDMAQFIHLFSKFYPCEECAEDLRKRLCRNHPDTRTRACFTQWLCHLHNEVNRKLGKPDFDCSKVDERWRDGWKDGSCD
SUMO Mot1 rescue: inhibitors of SUMOylation pathway: yeast Mot1-301 growth rescue. AID 2716. 1% of 320,000 active. S. cerevisiae Mot1-301 growth rescue, ATP luminescence, 38.5C; percent above DMSO median, 100 means doubled. growth rescue, % at 18.8 µM;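 active = every valid replicate shows activation above 250% relative to neutral control wells; inactive = the rest, any valid replicate at or below 250%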
AI-2 QS mod: modulates the Vibrio harveyi AI-2 quorum sensing system | Vibrio harveyi JMH597 AI-2 luminescence/OD600 ratio, 9 h; active compounds read low; strain lacks LuxN and CqsS sensors; 0 = neutral-control median | activity change, % at 7.5 µM | 0.4% of 300,000 active; in the data active = activity change below about -75%, passing the limit was not always enough; inconclusive = no clear call, values can overlap the other calls;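 also: luminescence divided by OD600 gain over 9 h not by final OD600 alone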
HIF act: HIF pathway transcriptional activation. U2OS HRE-luciferase reporter, luminescence; normalized: DMSO 0%, desferrioxamine 100%. 0.32% of 300,000 active. activation, % at 7.5 µM (by protocol);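 active = mean activation of at least 10% of the iron chelator positive control signal, with at least half of replicates also reaching 10%; inconclusive = mean and replicate majority disagree about reaching 10%; inactive = mean and most replicates under 10%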
Numbers stand for hits; i = inactive; ? = inconclusive; nt = no result given. A selection: hits, their analogues and other compounds. The true share with any hit is near 4.8%.

SMILES	ALR H2O2 inh	SUMO Mot1 rescue	AI-2 QS mod	HIF act
CCCN1C(=O)/C(=C2/C=Cc3ccccc3N2CC)SC1=S	i	i	i	i
CCOc1ccc(S(=O)(=O)NCCC(=O)N2CCN(c3ccccc3O)CC2)cc1	98	i	i	i
CCOC(=O)C1CCN(c2c(NCCCN(CC)c3ccccc3)c(=O)c2=O)CC1	90	i	i	i
COc1ccc(-c2noc(Cc3ccc(Cl)cc3)n2)cc1OC	i	i	i	i
Cc1nnc(SCC(=O)N/N=C/c2cc(Cl)c(O)c(Cl)c2)s1	82	i	i	i
Nc1nc(SCc2ccc(F)cc2)ns1	98	i	i	i
Cc1ccccc1CSCCNC(=O)CSCc1ccc([N+](=O)[O-])cc1	99	i	i	i
CCOC(=O)CSC(=S)NC(=O)c1ccc(OC)cc1	100	i	i	i
Cc1ccc(S(=O)(=O)N[C@@H](Cc2ccccc2)C(=O)N2CCC(C(=O)N[C@@H](CC(C)C)C(=O)O)CC2)cc1	i	i	i	i
Nn1c(SCC(=O)Nc2ccc(N3CCOCC3)cc2)nnc1-c1ccccc1F	99	i	nt	nt
CN(Cc1ccccc1)C(=O)CNC(=O)Cn1cnc2ccccc2c1=O	i	i	i	i
N#CC1=C(N)Oc2cc(N)ccc2C1c1ccc(F)cc1 (stereo unspecified)	98.3	i	i	i
Cc1cc(Cl)ccc1NC(=O)CSc1n[nH]c(N)n1	i	i	nt	nt
Cc1oc(-c2cccc(Cl)c2)nc1CS(=O)(=O)CC(=O)NCc1ccco1	i	i	i	i
CCCc1cc(=O)[nH]c(SCC(=O)c2cc(C)n(C3CC3)c2C)n1	i	i	i	i
Cc1cc(N)ccc1NC(=O)CN1CCCC1	i	i	i	i
CCn1c(-c2csc3c2CCCC3)n[nH]c1=S	90.9	i	i	i
Cc1ccc(OCCCC(=O)NNC(=O)c2ccccn2)cc1	i	i	nt	nt
CC(=O)c1cccc(NC(=O)CSc2nc(=O)n(CCCN3CCOCC3)c3c2CCC3)c1	97.8	i	i	i
CC(C)CC(=O)NC(c1cccs1)c1ccc2cccnc2c1O (stereo unspecified)	i	i	i	68
Cc1ccc(CNC(=O)CSc2ccc(-c3cccs3)nn2)cc1	nt	i	i	i
COCCCn1c(=O)c2ccccc2n(CC(=O)NC2CCCCC2)c1=O	i	i	i	i
Cc1cccc(C(=O)NC(=S)Nc2ccccc2C(=O)O)c1	99	i	i	i
O=C(c1cccs1)N1CCN=C1SCc1ccc(Cl)cc1	?	nt	i	i
O=C(COc1ccccc1F)c1ccc(O)cc1O	i	i	i	i
SMILES	ALR H2O2 inh	SUMO Mot1 rescue	AI-2 QS mod	HIF act
CCCCOc1cccc(C(=O)N(Cc2ccccc2)C2CCS(=O)(=O)C2)c1 (stereo unspecified)	i	i	i	i
O=C(CN1C(=O)c2cccc([N+](=O)[O-])c2C1=O)NCc1ccccc1	i	i	i	i
Cc1ccc(C(=O)COC(=O)C2CC3CCCC(C2)C3=O)cc1[N+](=O)[O-] (stereo unspecified)	i	i	i	i
CCOCCc1nn2c(=O)cc(CSCC(=O)Nc3cc(C)cc(C)c3)nc2s1	i	i	i	i
Cc1ccc(S(=O)(=O)N2CCN(C(=O)CSc3n[nH]c(N)n3)CC2)c(C)c1	i	i	nt	nt
Cc1ccc(C)c(-c2nc3ccc(N)cc3[nH]2)c1	99	i	i	i
[O-]c1c[n+](-c2ccc(-[n+]3cc([O-])on3)cc2)no1	98.1	i	i	i
CC(=O)Nc1ccc(S(=O)(=O)N(C)c2ccc(O)cc2)cc1	98	i	i	i
O=C(Nc1ccccc1N1CCCC1)c1ccccc1F	98	i	i	i
O=C(NCC(c1cccnc1)N1CCN(c2ccc(F)cc2)CC1)C1CCCCC1 (stereo unspecified)	98	i	i	i
Cc1cc(=O)n2cc(-c3ccccc3)nc2[nH]1	87	i	i	i
CCc1ccc(-c2nn(Cc3ccccc3)cc2/C=C/C(=O)O)cc1	80	i	i	i
O=C(Nc1ccc(Oc2ccc(NC(=O)c3ccco3)c(NC(=O)c3ccco3)c2)cc1)c1ccco1	i	i	i	i
O=C(/C=C/c1cccs1)NC(=S)Nc1ccccc1	i	i	-77	i
CCOc1ccccc1C(=O)Nc1ccc(S(=O)(=O)Nc2nccc(C)n2)cc1	i	i	i	i
CCNC(=S)/C(=C(/[O-])c1ccc([N+](=O)[O-])cc1)[n+]1ccccc1	99.0	i	i	i
Cc1ccc(C(=O)NCCSCc2ccc(Cl)cc2Cl)cc1[N+](=O)[O-]	89	i	i	i
CCCc1cc(SCC(=O)Nc2c(C)n(C)n(-c3ccccc3)c2=O)n2c(nc3ccccc32)c1C#N	98	nt	i	i
COCCN(CC(=O)Nc1cccc(C)c1C)C(=O)C1(c2ccc(Cl)cc2)CCC1	nt	i	nt	nt
COc1ccc(C(=O)NCC(c2cccnc2)N2CCN(c3ccccc3)CC2)cc1OC (stereo unspecified)	98	i	i	i
CCC(C)(C)n1nnnc1CN1CCN(c2ccc(OC)cc2)CC1	94	i	i	i
CCCCOc1ccc(C(=O)N(CC)CC(=O)NCc2cccs2)cc1	i	i	i	i
CNc1nc(Nc2ccc(C(C)=O)cc2)nc(OC(C(F)(F)F)C(F)(F)F)n1	100	i	i	nt
CC(=O)Cn1cnc2sc(-c3ccccc3)cc2c1=O	i	i	i	i
CCN(CCNC(=O)c1ccc(C#N)cc1)c1cccc(C)c1	98	i	i	i
SMILES	ALR H2O2 inh	SUMO Mot1 rescue	AI-2 QS mod	HIF act
CCc1ccc(S(=O)(=O)Nc2ccc(O)c3c(=O)cc(-c4ccccc4Cl)oc23)cc1	i	i	i	i
Cc1ccn2c(Nc3ccccc3)c(-c3ccccn3)nc2c1	i	i	i	i
COc1ccc(Cc2nc3ccc(C(=O)N(C)C(C)c4ccon4)cc3o2)cc1 (stereo unspecified)	i	i	i	i
O=C(O)c1ccccc1C(=O)N1N=C2/C(=C/c3cccc([N+](=O)[O-])c3)CCCC2C1c1cccc([N+](=O)[O-])c1 (stereo unspecified)	79	i	i	i
COc1cccc(CNC(=O)CCNC(=O)N2CCn3c2nc2ccccc23)c1	98	i	i	i
CCOC(=O)c1ccccc1NC(=O)/C=C/C(=O)O	98.2	i	i	i
COc1ccc(Nc2c3c(nc4ccccc24)CCCC3)cc1OC	99	i	i	i
COc1ccc(NC(=O)c2ccc(C)cc2)c[n+]1[O-]	i	i	i	i
CC(Cc1ccc(Cl)cc1)N1CCC(n2nccc2NC(=O)C2CCCC2)CC1 (stereo unspecified)	i	i	i	i
Cc1[nH]c2ccccc2c1-c1nc2ccccc2[nH]1	89	i	i	i
COc1ccc(N=C(C)C2=C(O)c3ccccc3C2=O)cc1	i	i	i	i
CCN(CC)c1ccc(NC(=O)CCS(=O)(=O)c2cccc3nsnc23)c(C)c1	98.9	i	i	i
COc1ccc(CN(C)CC(=O)Nc2ccc(SC(F)F)cc2)cc1OC	i	i	i	57
COC(=O)c1ccc(CN2C(=O)C(C)N(C(=O)c3c(F)cccc3F)c3ccccc32)cc1 (stereo unspecified)	i	i	i	i
CC(=O)NC(c1ccco1)c1cc(Cl)c2ccccc2c1O (stereo unspecified)	88	i	nt	nt
